According to PubChem BioAssay AID1159580 (chemical genetic matrix, 2015):
About 2,000 (36%) of roughly 5,500 compounds were called active. Not shown: some 18% with an inconclusive outcome. No stated cut-off is given here; in the data, active means normalized growth mostly below about 0.91 (no sharp cut-off); inconclusive means no clear call, values can overlap the other calls; inactive means mostly above about 0.92. The list shows a part of the results.

Experiment: chemical genetic growth profiling, strain panel (AID 1159580);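 further: tested at 20 µM; growth read once vehicle control cultures reached saturation at 30 °C; 1 = growth at the plate median or of vehicle wells; lower values mean less growth of the strain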
Conditions: S. cerevisiae deletion strains, growth OD
[1] = locus YDL101C, strain DUN1, active compounds read low
[2] = locus YHR030C, strain SLT2, active compounds read low

Measured: normalized growth

Cc1noc(C)c1-c1nc(-c2cc(C(F)(F)F)cc(C(F)(F)F)c2)no1
inactive: locus YAL013W, strain DEP1, active compounds read low 1.02 | locus YBR229C, strain ROT2, active compounds read low 1.01 | locus YCL061C, strain MRC1, active compounds read low 0.992 | [1] 1.02 | locus YDL134C, strain PPH21, active compounds read low 1.01 | locus YDR150W, strain NUM1, active compounds read low 0.983 | locus YEL061C, strain CIN8, active compounds read low 1.01 | locus YGR078C, strain PAC10, active compounds read low 1.01 | [2] 1.03 | locus YHR087W, strain rtc3, active compounds read low 1 | locus YJL187C, strain SWE1, active compounds read low 1 | locus YJR043C, strain POL32, active compounds read low 1 | locus YJR075W, strain HOC1, active compounds read low 0.999 | locus YLR039C, strain RIC1, active compounds read low 1.06 | locus YLR058C, strain SHM2 (second series), active compounds read low 0.993 | locus YLR085C, strain ARP6, active compounds read low 1.03 | locus YLR262C, strain YPT6, active compounds read low 1.03 | locus YML094W, strain GIM5, active compounds read low 1.07 | locus YMR219W, strain ESC1, active compounds read low 0.998 | locus YMR263W, strain SAP30, active compounds read low 0.981 | locus YMR307W, strain GAS1, active compounds read low 0.99 | locus YNL128W, strain TEP1, active compounds read low 1.02 | locus YNL153C, strain GIM3, active compounds read low 1 | locus YNL298W, strain CLA4 (second series), active compounds read low 1 | locus YNL322C, strain KRE1, active compounds read low 1.01 | locus YNR030W, strain Alg12, active compounds read low 1.03 | locus YPL055C, strain LGE1, active compounds read low 1.05 | locus YPL241C, strain CIN2, active compounds read low 1.01 | locus YPR135W, strain CTF4, active compounds read low 1.07

Clc1cc(Cl)cc(-c2nc(SCc3ccc(Cl)cc3Cl)n[nH]2)c1
active: [2] 0.356 | locus YLR113W, strain HOG1, active compounds read low 0.772 | locus YPL256C, strain CLN2, active compounds read low 0.835
inactive: locus YAR019C, strain CDC15, active compounds read low 0.991 | locus YBL105C, strain PKC1, active compounds read low 0.99 | locus YBR135W, strain CKS1, active compounds read low 0.982 | locus YBR136W, strain MEC1, active compounds read low 0.998 | locus YBR160W, strain CDC28, active compounds read low 0.991 | locus YDL017W, strain CDC7, active compounds read low 0.987 | locus YDL028C, strain MPS1, active compounds read low 0.995 | [1] 1 | locus YDL108W, strain KIN28, active compounds read low 0.986 | locus YDL132W, strain cdc53, active compounds read low 0.981 | locus YDL214C, strain PRR2, active compounds read low 0.913 | locus YDR052C, strain DBF4, active compounds read low 0.998 | locus YDR054C, strain cdc34, active compounds read low 0.984 | locus YDR226W, strain ADK1, active compounds read low 0.992 | locus YDR477W, strain SNF1, active compounds read low 0.938 | locus YER123W, strain YCK3, active compounds read low 0.908 | locus YER133W, strain GLC7, active compounds read low 0.968 | locus YFL009W, strain cdc4, active compounds read low 0.981 | locus YFL029C, strain CAK1, active compounds read low 0.995 | locus YFR003C, strain YPI1, active compounds read low 0.995 | locus YFR019W, strain FAB1, active compounds read low 0.901 | locus YFR028C, strain CDC14, active compounds read low 1 | locus YGR040W, strain KSS1, active compounds read low 0.964 | locus YGR052W, strain FMP48, active compounds read low 0.937 | locus YGR092W, strain DBF2, active compounds read low 0.839 | locus YHR079C, strain IRE1, active compounds read low 0.845 | locus YHR082C, strain KSP1, active compounds read low 0.911 | locus YHR205W, strain SCH9, active compounds read low 0.829 | locus YIL147C, strain SLN1, active compounds read low 0.992 | locus YJL095W, strain BCK1, active compounds read low 0.81 | locus YJL128C, strain PBS2, active compounds read low 0.964 | locus YJL157C, strain FAR1, active compounds read low 0.942 | locus YJR016C, strain ILV3, active compounds read low 0.987 | locus YJR066W, strain TOR1 (second series), active compounds read low 0.98 | locus YJR066W, strain TOR1, active compounds read low 0.893 | locus YKL048C, strain ELM1, active compounds read low 0.964 | locus YKL067W, strain YNK1, active compounds read low 0.882 | locus YKL101W, strain HSL1, active compounds read low 0.891 | locus YKL193C, strain SDS22, active compounds read low 0.985 | locus YKL203C, strain TOR2, active compounds read low 1.05 | locus YLR133W, strain CKI1, active compounds read low 0.924 | locus YLR403W, strain SFP1, active compounds read low 0.963 | locus YML070W, strain DAK1, active compounds read low 0.92 | locus YMR001C, strain CDC5, active compounds read low 0.988 | locus YMR205C, strain PFK2 (second series), active compounds read low 0.927 | locus YMR277W, strain FCP1, active compounds read low 0.983 | locus YNL006W, strain LST8, active compounds read low 0.965 | locus YNL020C, strain ARK1, active compounds read low 0.914 | locus YNL161W, strain CBK1, active compounds read low 0.991 | locus YNL183C, strain NPR1, active compounds read low 0.916 | locus YNL207W, strain RIO2, active compounds read low 0.983 | locus YNL222W, strain SSU72, active compounds read low 0.987 | locus YNL307C, strain MCK1 (second series), active compounds read low 0.864 | locus YOL078W, strain AVO1, active compounds read low 0.985 | locus YOL136C, strain PFK27, active compounds read low 0.893 | locus YOR061W, strain CKA2, active compounds read low 0.756 | locus YOR119C, strain RIO1, active compounds read low 0.956 | locus YOR231W, strain MKK1, active compounds read low 0.873 | locus YOR329C, strain SCD5, active compounds read low 0.986 | locus YPL031C, strain PHO85, active compounds read low 0.927 | locus YPL153C, strain RAD53, active compounds read low 0.889 | locus YPL204W, strain HRR25, active compounds read low 0.915 | locus YPL209C, strain IPL1, active compounds read low 0.985 | locus YPR025C, strain CCL1, active compounds read low 0.98 | locus YPR106W, strain ISR1, active compounds read low 0.981 | locus YPR111W, strain DBF20, active compounds read low 0.948 | strain NNK1, active compounds read low 0.981 | strain TSCII, active compounds read low 0.993
